Assay [1] concerns the target human Peroxisome Proliferator-activated Receptor alpha (PPARa), PPARA (gene 5465) (UniProt Q07869). Kind of assay: ATG_PPARa_TRANS: Attagene TRANS-FACTORIAL HepG2 Assay for human Peroxisome Proliferator-activated Receptor alpha (PPARa) (AID 2283001).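 As to AC50: potency for gain of reporter signal over DMSO so agonist or activator.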 In short, it runs like this: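 Transient HepG2 transfection, GAL4-UAS reporters, NR-Gal4 chimeras; 24 h compound exposure. Readout: reporter transcripts by RT-PCR, 6-FAM primer extension, HpaI digest, capillary electrophoresis. Positive direction vs DMSO baseline.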

Read-out in assay [2]: Intercellular Adhesion Molecule 1 (ICAM1), ICAM1 (gene 3383)
Briefly: BSK_3C_ICAM1: BioMAP Diversity Plus: 3C Assay for Intercellular Adhesion Molecule 1 (ICAM1) Biomarker Activity (AID 2283003; active = hit-call score of the fitted dose curve at least 0.9, where 1 is the maximum; inactive = score below 0.9). The conditions noted are these: primary human endothelial cells (HUVEC); actives raise or lower the signal. The essentials: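 Using DMSO as baseline, bidirectional curve fitting was applied to ICAM-1 ELISA signals from HUVEC in the 3C system, measured 24 h after compound addition.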

Assay [3] addresses Retinoic acid receptor alpha (Homo sapiens) (UniProt P10276). Briefly: ATG_RARa_TRANS: Attagene TRANS-FACTORIAL HepG2 Assay for human Retinoic Acid Receptor alpha (RARa) (AID 2283005). In short, it runs like this: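 HepG2 transiently transfected with multiplex GAL4-UAS reporter units including a human RARa–GAL4 chimera; 24 h compound exposure. Reporter mRNA quantified by RT-PCR, 6-FAM labeling and capillary electrophoresis; gain of signal versus DMSO.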

A short description of assay [4]: BSK_3C_Proliferation: Cell Proliferation Assessment in the BioMAP Diversity Plus: 3C Assay (AID 2283006; active = hit-call score of the fitted dose curve at least 0.9, where 1 is the maximum; inactive = score below 0.9;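 as to AC50: potency may reflect either rise or fall in cell number versus DMSO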). The note with it: primary human endothelial cells (HUVEC). In short, it runs like this: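 Measured here: sulforhodamine B (0.1%) staining of TCA-fixed sub-confluent umbilical vein endothelial cultures 48 h post-dosing, absorbance 560 nm. DMSO served as negative control and baseline; both signal gain and loss were modelled.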

Assay [5] deals with Peroxisome proliferator-activated receptor gamma (Homo sapiens) (UniProt P37231). Briefly: ATG_PPARg_TRANS: Attagene TRANS-FACTORIAL HepG2 Assay for human Peroxisome Proliferator-activated Receptor-gamma (PPARg) (AID 2283007). The essentials: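 After 24 h of chemical exposure, transfected HepG2 cells carrying PPARγ-Gal4 chimera reporter constructs are lysed for RNA. Reporter transcripts are measured by RT-PCR and capillary electrophoresis with fluorescent labelling, and gain of signal is fitted versus DMSO.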
Chain of Peroxisome proliferator-activated receptor gamma (Homo sapiens) (P37231 whole entry, looked up, the tested form may be a part): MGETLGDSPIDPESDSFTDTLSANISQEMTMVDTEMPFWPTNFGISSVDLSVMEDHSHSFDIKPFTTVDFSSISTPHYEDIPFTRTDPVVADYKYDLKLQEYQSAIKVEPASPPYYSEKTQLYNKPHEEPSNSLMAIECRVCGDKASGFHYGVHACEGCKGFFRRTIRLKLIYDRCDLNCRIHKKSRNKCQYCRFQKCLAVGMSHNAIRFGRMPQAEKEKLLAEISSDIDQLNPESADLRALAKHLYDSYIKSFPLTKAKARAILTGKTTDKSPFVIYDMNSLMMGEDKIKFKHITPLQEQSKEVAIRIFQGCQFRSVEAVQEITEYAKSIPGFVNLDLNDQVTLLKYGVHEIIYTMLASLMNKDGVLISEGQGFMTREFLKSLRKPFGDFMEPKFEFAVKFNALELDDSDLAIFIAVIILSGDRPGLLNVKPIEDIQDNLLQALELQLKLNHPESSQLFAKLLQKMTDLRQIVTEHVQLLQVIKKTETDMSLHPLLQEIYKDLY

The target in assay [6] is Nuclear receptor subfamily 1 group I member 2 (Homo sapiens) (UniProt O75469). Briefly: ATG_PXR_TRANS: Attagene TRANS-FACTORIAL HepG2 Assay for human Pregnane X Receptor (PXR) (AID 2283008). The essentials: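 Transactivation by exogenous PXR–GAL4 fusion measured as reporter transcript induction after 24 h compound treatment of transfected human HepG2 cells. Read-out via RT-PCR and capillary electrophoresis of labelled fragments, fitted upward relative to DMSO.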
Chain of Nuclear receptor subfamily 1 group I member 2 (Homo sapiens) (O75469 whole entry, looked up, the tested form may be a part): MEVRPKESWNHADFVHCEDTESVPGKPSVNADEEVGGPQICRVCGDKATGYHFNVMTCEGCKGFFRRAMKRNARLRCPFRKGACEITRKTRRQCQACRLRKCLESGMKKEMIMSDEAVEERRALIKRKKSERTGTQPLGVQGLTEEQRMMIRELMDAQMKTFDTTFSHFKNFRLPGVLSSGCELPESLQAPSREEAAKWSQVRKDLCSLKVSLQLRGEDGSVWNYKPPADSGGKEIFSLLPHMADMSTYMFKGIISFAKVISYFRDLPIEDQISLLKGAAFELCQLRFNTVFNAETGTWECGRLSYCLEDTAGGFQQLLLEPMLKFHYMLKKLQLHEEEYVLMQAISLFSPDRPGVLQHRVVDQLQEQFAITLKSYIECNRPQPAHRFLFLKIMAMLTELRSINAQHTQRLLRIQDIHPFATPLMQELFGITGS

For assay [7], the target named is human RAR-related Orphan Receptor beta (RORb), RORB (gene 6096) (UniProt Q92753). Kind of assay: ATG_RORb_TRANS: Attagene TRANS-FACTORIAL HepG2 Assay for human RAR-related Orphan Receptor beta (RORb) (AID 2283010).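 As to AC50: potency for increased reporter mRNA meaning activation of RORb-Gal4 chimera.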 The essentials: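 Multiplexed transcription-factor reporter assay: HepG2 cells transiently carrying NR-Gal4/GAL4-UAS constructs, 24 h treatment, mRNA quantified by RT-PCR plus capillary electrophoresis fluorescence; activity scored as induction over DMSO.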
Chain of human RAR-related Orphan Receptor beta (RORb), RORB (gene 6096) (Q92753 whole entry, looked up, the tested form may be a part): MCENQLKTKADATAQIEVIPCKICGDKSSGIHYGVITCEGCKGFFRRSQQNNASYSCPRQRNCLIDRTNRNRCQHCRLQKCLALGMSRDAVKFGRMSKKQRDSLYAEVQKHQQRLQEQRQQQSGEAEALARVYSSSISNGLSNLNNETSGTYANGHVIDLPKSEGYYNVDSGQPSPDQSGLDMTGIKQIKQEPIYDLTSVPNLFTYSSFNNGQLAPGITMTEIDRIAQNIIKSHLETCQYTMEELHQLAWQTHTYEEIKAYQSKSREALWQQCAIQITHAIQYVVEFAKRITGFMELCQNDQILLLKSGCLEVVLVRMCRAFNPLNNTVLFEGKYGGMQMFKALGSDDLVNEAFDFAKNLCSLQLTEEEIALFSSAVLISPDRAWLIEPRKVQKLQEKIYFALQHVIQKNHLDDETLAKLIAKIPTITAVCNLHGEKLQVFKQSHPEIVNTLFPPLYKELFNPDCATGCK

The target in assay [8] is Retinoic acid receptor RXR-alpha (Homo sapiens) (UniProt P19793). Kind of assay: ATG_RXRa_TRANS: Attagene TRANS-FACTORIAL HepG2 Assay for human Retinoid X Receptor alpha (RXRa) (AID 2283012). The essentials:
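Chimeric NR-GAL4 trans-activation in HepG2, 24 h treatment; reporter transcripts quantified by fluorescence on capillary electrophoresis, analysed for upward change from DMSO.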

Assay [9] deals with human Retinoid X Receptor beta (RXRb), RXRB (gene 6257) (UniProt P28702). Kind of assay: ATG_RXRb_TRANS: Attagene TRANS-FACTORIAL HepG2 Assay for human Retinoid X Receptor beta (RXRb) (AID 2283013). In short, it runs like this: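 After a 24 h incubation with test chemical, transfected HepG2 cells carrying NR-Gal4 fusions and GAL4-UAS reporter transcription units yield RNA whose reporter cDNA is FAM-labelled, HpaI-cut and sized by capillary electrophoresis; increases over DMSO are scored.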
Chain of human Retinoid X Receptor beta (RXRb), RXRB (gene 6257) (P28702 whole entry, looked up, the tested form may be a part): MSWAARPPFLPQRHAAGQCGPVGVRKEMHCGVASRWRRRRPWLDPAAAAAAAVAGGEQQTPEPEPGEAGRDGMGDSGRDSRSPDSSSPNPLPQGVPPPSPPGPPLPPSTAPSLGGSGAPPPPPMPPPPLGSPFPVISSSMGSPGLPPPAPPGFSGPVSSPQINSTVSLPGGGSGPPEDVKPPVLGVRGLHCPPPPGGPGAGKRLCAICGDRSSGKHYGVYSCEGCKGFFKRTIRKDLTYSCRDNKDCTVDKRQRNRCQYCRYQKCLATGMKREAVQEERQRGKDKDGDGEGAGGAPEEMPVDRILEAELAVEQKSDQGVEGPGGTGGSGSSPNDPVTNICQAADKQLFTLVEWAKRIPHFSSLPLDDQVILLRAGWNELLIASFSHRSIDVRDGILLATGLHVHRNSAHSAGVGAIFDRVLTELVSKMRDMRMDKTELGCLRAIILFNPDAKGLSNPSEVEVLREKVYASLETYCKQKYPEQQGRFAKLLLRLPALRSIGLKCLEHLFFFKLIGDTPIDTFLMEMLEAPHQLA

Assay [10] deals with human Thyroid Receptor alpha (THRa1), THRA (gene 7067) (UniProt P10827). Briefly: ATG_THRa1_TRANS: Attagene TRANS-FACTORIAL HepG2 Assay for human Thyroid Receptor alpha (THRa1) (AID 2283014). In short, it runs like this: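 Reporter transcript induction, read by capillary electrophoresis of 6-FAM-labelled RT-PCR products, reflects activity of a transfected THRa1-Gal4 fusion in HepG2 liver cells. Cells were dosed for 24 h; activity was fitted in the positive direction against DMSO.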
Chain of human Thyroid Receptor alpha (THRa1), THRA (gene 7067) (P10827 whole entry, looked up, the tested form may be a part): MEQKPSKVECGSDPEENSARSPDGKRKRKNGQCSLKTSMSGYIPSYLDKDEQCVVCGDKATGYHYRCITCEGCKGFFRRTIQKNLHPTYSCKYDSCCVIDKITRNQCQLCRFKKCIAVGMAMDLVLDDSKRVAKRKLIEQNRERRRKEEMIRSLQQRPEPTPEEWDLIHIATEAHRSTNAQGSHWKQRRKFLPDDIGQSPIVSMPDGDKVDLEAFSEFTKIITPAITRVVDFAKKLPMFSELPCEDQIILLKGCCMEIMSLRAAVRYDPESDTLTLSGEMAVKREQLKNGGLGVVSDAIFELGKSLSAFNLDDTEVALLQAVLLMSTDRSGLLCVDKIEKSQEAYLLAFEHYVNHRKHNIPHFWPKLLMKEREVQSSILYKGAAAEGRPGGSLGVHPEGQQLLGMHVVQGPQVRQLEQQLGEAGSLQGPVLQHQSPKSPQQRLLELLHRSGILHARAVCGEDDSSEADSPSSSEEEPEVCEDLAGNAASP

Read-out in assay [11]: E-selectin (Homo sapiens) (UniProt P16581)
Kind of assay: BSK_3C_Eselectin: BioMAP Diversity Plus: 3C Assay for Eselectin Biomarker Activity (AID 2283015; active = hit-call score of the fitted dose curve at least 0.9, where 1 is the maximum; inactive = score below 0.9;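 as to outcome: cell surface E-selectin protein quantified by ELISA 24 h after dosing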). The conditions noted are these: primary human endothelial cells (HUVEC); actives raise or lower the signal. The essentials:
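ELISA read-out of E-selectin on endothelial monolayers after 24 h chemical treatment. Human umbilical vein primary cells served as the system, with DMSO defining baseline activity for bidirectional fitting.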

Read-out in assay [12]: Monocyte Chemoattractant Protein-1 (MCP1), CCL2 (gene 6347)
Briefly: BSK_3C_MCP1: BioMAP Diversity Plus: 3C Assay for Monocyte Chemoattractant Protein-1 (MCP1) Biomarker Activity (AID 2283017; active = hit-call score of the fitted dose curve at least 0.9, where 1 is the maximum; inactive = score below 0.9). The conditions noted are these: primary human endothelial cells (HUVEC); actives raise or lower the signal. In short, it runs like this:
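ELISA read-out of MCP-1 from human umbilical vein endothelial cell cultures harvested 24 h post-dosing. Gain or loss of signal was fitted relative to DMSO.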

Read-out in assay [13]: Monocyte Chemoattractant Protein-1 (MCP1), CCL2 (gene 6347)
Kind of assay: BSK_4H_MCP1: BioMAP Diversity Plus: 4H Assay for Monocyte Chemoattractant Protein-1 (MCP1) Biomarker Activity (AID 2283018; active = hit-call score of the fitted dose curve at least 0.9, where 1 is the maximum; inactive = score below 0.9). The conditions noted are these: primary human endothelial cells (HUVEC); actives raise or lower the signal. The essentials:
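Primary human umbilical vein endothelium is exposed to chemical for 24 h before MCP-1 is assayed by ELISA. Concentration-response fitted bidirectionally relative to DMSO.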

Read-out in assay [14]: Human Leukocyte Antigen - DR isotype (HLADR), HLA-DRA (gene 3122)
Briefly: BSK_3C_HLADR: BioMAP Diversity Plus: 3C Assay for Human Leukocyte Antigen - DR isotype (HLADR) Biomarker Activity (AID 2283019; active = hit-call score of the fitted dose curve at least 0.9, where 1 is the maximum; inactive = score below 0.9). The note with it: primary human endothelial cells (HUVEC); actives raise or lower the signal. In short, it runs like this: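 ELISA readout of surface HLA-DR on human umbilical vein endothelium, taken 24 h after chemical treatment. Gain- and loss-of-signal were both fitted relative to DMSO.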

Assay [15] deals with human Vitamin D Receptor (VDR), VDR (gene 7421) (UniProt P11473). Briefly: ATG_VDR_TRANS: Attagene TRANS-FACTORIAL HepG2 Assay for human Vitamin D Receptor (VDR) (AID 2283022). In short, it runs like this: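 Steps: transfect HepG2 with GAL4-UAS-driven reporter constructs; dose compounds 24 h; isolate RNA, reverse-transcribe, PCR-amplify with 6-FAM-labelled primer extension and HpaI digestion; quantify fragments by capillary electrophoresis relative to DMSO.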
Chain of human Vitamin D Receptor (VDR), VDR (gene 7421) (P11473 whole entry, looked up, the tested form may be a part): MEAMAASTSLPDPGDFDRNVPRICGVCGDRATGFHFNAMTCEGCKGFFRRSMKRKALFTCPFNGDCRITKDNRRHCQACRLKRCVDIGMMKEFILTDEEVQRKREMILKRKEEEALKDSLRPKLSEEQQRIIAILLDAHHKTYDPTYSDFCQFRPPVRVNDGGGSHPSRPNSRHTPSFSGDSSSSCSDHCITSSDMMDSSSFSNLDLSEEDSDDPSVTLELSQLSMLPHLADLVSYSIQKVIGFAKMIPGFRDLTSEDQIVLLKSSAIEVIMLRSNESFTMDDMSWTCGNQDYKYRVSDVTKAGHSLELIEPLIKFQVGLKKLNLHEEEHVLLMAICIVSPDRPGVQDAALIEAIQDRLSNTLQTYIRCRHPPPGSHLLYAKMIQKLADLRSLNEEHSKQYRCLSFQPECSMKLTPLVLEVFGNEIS

Read-out in assay [16]: Interleukin-1 alpha (IL1a), IL1A (gene 3552)
Kind of assay: BSK_BE3C_IL1a: BioMAP Diversity Plus: BE3C Assay for Interleukin-1 alpha (IL1a) Biomarker Activity (AID 2283016; active = hit-call score of the fitted dose curve at least 0.9, where 1 is the maximum; inactive = score below 0.9). The conditions noted are these: primary human bronchial epithelial cells; actives raise or lower the signal. The essentials: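 Measured in human lung primary bronchial epithelial cells: IL-1a by ELISA at 24 h after dosing, with bidirectional fitting against DMSO.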

Read-out in assay [17]: Monokine induced gamma interferon (MIG), CXCL9 (gene 4283)
Briefly: BSK_3C_MIG: BioMAP Diversity Plus: 3C Assay for Monokine induced gamma interferon (MIG) Biomarker Activity (AID 2283021; active = hit-call score of the fitted dose curve at least 0.9, where 1 is the maximum; inactive = score below 0.9;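 as to AC50: MIG protein level measured by immunoassay in the treated endothelial cultures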). The conditions noted are these: primary human endothelial cells (HUVEC); actives raise or lower the signal. The essentials: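 ELISA-measured MIG in dosed HUVEC 3C cultures at 24 h, analysed by bidirectional fitting with DMSO defining baseline activity.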

The target of assay [18] is human Retinoic Acid Receptor beta (RARb), RARB (gene 5915) (UniProt P10826). Briefly: ATG_RARb_TRANS: Attagene TRANS-FACTORIAL HepG2 Assay for human Retinoic Acid Receptor beta (AID 2283004). In short, it runs like this:
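Transient transfection of HepG2 with multiple reporter units → chemical dosing, 24 h → total RNA isolation → RT with oligo(dT) → reporter-specific PCR, 6-FAM primer extension, HpaI digest → capillary electrophoresis. Positive direction vs DMSO control.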

Read-out in assay [19]: Interleukin-8 (IL8), CXCL8 (gene 3576)
Kind of assay: BSK_3C_IL8: BioMAP Diversity Plus: 3C Assay for Interleukin-8 (IL8) Biomarker Activity (AID 2283020; active = hit-call score of the fitted dose curve at least 0.9, where 1 is the maximum; inactive = score below 0.9). The conditions noted are these: primary human endothelial cells (HUVEC); actives raise or lower the signal. The essentials: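 Using DMSO-treated wells as the baseline, bidirectional curve fitting was applied to ELISA-measured IL-8 from human umbilical vein endothelial cultures sampled 24 h after compound addition.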

The structures appear in SMILES notation. “And” between values parts separate entries of the source, which are not always exact repeats. Equal entries are not always repeated. Records with an inconclusive call do not appear. Some compounds were tested as several samples or in several runs, with calls that do not always agree. The source made the active and inactive calls. The calls were made as follows, unless noted: active = hit-call score of the fitted dose curve at least 0.9, where 1 is the maximum; inconclusive = response in the unintended direction; inactive = score below 0.9.

Chain of human Peroxisome Proliferator-activated Receptor alpha (PPARa), PPARA (gene 5465) (Q07869 whole entry, looked up, the tested form may be a part): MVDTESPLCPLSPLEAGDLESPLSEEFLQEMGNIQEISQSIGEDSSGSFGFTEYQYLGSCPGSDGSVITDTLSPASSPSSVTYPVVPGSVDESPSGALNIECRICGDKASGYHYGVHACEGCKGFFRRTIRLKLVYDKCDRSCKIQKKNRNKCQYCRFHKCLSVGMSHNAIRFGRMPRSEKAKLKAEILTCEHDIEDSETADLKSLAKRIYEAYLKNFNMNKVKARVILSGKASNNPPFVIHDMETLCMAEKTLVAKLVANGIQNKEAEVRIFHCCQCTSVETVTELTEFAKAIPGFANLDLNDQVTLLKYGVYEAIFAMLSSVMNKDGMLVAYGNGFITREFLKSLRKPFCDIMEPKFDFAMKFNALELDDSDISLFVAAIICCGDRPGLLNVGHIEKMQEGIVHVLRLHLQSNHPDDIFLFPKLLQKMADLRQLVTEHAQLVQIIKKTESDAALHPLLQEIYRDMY
Chain of E-selectin (Homo sapiens) (P16581 whole entry, looked up): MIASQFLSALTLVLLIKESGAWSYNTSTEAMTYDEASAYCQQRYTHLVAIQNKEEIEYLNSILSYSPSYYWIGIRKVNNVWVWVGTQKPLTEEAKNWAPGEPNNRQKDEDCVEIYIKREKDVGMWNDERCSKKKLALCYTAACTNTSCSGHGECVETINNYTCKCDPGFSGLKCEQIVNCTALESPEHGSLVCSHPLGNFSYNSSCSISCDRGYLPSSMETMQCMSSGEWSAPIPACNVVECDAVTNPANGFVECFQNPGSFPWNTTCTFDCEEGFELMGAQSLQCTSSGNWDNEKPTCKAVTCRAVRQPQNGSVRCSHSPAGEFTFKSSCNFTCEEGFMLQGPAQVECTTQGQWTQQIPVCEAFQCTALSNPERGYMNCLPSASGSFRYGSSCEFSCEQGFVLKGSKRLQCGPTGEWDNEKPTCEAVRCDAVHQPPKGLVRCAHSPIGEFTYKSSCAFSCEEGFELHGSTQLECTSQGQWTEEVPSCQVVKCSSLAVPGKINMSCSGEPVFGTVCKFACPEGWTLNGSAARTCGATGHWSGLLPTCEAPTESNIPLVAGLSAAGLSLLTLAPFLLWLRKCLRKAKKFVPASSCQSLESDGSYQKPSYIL
Chain of Retinoic acid receptor alpha (Homo sapiens) (P10276 whole entry, looked up, the tested form may be a part): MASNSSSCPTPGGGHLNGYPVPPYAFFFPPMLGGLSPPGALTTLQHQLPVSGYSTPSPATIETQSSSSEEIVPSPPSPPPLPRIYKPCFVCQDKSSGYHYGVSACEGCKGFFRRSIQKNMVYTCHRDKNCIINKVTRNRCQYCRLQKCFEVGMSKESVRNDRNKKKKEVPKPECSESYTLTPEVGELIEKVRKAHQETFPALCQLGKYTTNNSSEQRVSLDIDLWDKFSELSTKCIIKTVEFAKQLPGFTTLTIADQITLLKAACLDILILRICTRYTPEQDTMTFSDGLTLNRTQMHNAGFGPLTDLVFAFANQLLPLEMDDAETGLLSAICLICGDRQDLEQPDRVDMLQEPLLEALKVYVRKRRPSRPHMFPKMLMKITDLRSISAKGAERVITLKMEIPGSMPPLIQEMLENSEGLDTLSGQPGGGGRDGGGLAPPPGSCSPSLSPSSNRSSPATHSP
Chain of Retinoic acid receptor RXR-alpha (Homo sapiens) (P19793 whole entry, looked up, the tested form may be a part): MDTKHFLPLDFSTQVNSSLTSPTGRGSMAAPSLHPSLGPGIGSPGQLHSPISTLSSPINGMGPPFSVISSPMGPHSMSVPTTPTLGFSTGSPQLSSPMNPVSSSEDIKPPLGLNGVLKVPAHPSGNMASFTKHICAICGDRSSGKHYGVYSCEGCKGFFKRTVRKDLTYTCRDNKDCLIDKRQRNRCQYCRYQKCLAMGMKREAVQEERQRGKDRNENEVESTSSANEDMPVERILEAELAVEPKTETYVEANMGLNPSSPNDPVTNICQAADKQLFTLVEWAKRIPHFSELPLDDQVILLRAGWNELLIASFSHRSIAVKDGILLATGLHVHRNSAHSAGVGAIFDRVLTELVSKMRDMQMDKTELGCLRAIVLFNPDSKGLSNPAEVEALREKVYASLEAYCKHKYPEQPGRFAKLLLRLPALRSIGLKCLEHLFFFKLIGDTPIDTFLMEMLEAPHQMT

For the compound `O=c1c(-c2ccc(O)cc2)coc2cc(O)cc(O)c12`, the AC50 (in general, the midpoint of the concentration-response curve, whichever way the signal moves) in assay [1] was 24.2 µM (active) and 100 µM (active) and 25.6 µM (active); in [4] it was 8.1 µM (active); in assay [5] it was 32.7 µM (active) [middle of 4 runs]; in [6], 24.2 µM (active); in [7] it was 27.4 µM (active); in [9] it was 25.2 µM (active) and 27.2 µM (active). The figures for the AC50 in assay [12], in [13] and in assay [14] were 25.3 µM (active), 8.42 µM (active) and 21.1 µM (active), respectively. In addition, the outcome in assay [2], in [3], in [6], in assay [7], in assay [8] and in [9] was inactive. Also, the outcome in [10], in assay [11] and in [15] was inactive.

Take `O=C(O)c1ccccc1C(=O)OCc1ccccc1`: the compound was classed as inactive in assay [1], in assay [2], in assay [3], in [4], in [5] and in assay [6]. The compound was called inactive in assay [8], in [11], in assay [16], in assay [12], in assay [13] and in assay [14]. For the same compound, in assay [17], the result was inactive.

As to `c1ccc2ccccc2c1`, the compound was classed as inactive in assay [1], in [2], in [18], in [4], in assay [6] and in [7]. For the same compound, the result in assay [8], in [9], in assay [10], in assay [11], in [16] and in assay [12] was inactive. Moreover, the result in assay [13], in assay [14] and in assay [15] was inactive. Also, in assay [9], the AC50 is 38.9 µM (active).

In the case of `c1ccc(C[n+]2cccc3ccccc32)cc1`, the compound was called inactive in assay [1], in [2], in assay [4], in [5], in assay [6] and in assay [8]. In addition, the result in assay [9], in assay [10], in assay [11], in assay [16], in assay [12] and in assay [13] was inactive. For the same compound, the result in assay [14], in assay [17] and in assay [15] was inactive.

As to `COc1cc(C(=O)NC2CCN(C)CC2)ccc1Nc1ncc2c(n1)N(C1CCCC1)CC(F)(F)C(=O)N2C`, the compound was called inactive in [1], in assay [2], in assay [5], in assay [6], in assay [7] and in assay [8]. The result in assay [9], in assay [10] and in [15] was inactive. Besides, the AC50 in assay [4] was 3.69 µM (active); in assay [11], 17.2 µM (active); in [16], 10.2 µM (active); in [12] it was 12 µM (active); in assay [13] it was 5.15 µM (active); in assay [14] it was 4.47 µM (active). Besides, in assay [17], the AC50 is 19.2 µM (active).

For `CC(O)CC(C)(C)O` (configuration not stated), the compound was classed as inactive in assay [1], in [2], in assay [18], in [3], in assay [4] and in [5]. Also, the call in assay [6], in assay [7], in [8], in assay [9], in assay [10] and in assay [11] was inactive. The outcome in assay [16], in [12], in assay [13], in assay [14], in assay [19] and in assay [17] was inactive. Besides, the call in [15] was inactive.

For the origin of these results see PubChem BioAssay (EPA / NIEHS).
